In PubChem BioAssay (EPA / NIEHS) one finds AC50 and outcome data, which are given here for 8 compounds.

Records with an inconclusive call do not appear. Activity calls are given as the source filed them. Rule for the calls: active = hit-call score of the fitted dose curve at least 0.9, where 1 is the maximum; inconclusive = response in the unintended direction; inactive = score below 0.9.

Sequence of Muscarinic acetylcholine receptor M2 (Homo sapiens) (P08172 whole entry, looked up): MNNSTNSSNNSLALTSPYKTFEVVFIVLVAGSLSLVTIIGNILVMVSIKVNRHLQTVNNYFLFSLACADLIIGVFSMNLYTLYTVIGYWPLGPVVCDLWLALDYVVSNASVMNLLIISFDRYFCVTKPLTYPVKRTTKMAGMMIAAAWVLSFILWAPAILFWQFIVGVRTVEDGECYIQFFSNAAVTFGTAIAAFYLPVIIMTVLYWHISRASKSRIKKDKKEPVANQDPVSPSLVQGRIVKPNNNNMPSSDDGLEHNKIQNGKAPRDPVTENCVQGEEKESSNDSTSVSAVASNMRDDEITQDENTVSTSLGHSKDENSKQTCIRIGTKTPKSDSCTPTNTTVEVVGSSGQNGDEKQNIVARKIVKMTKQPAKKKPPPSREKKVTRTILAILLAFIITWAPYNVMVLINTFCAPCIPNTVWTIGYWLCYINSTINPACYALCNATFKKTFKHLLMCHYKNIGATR

For the first assay, the target named is Muscarinic acetylcholine receptor M3 (Homo sapiens) (UniProt P20309). The assay can be described thus: NVS_GPCR_hM3: NovaScreen (NVS) G Protein-Coupled Receptor Assay for human Muscarinic, M3 Receptor (AID 2283272). As for the experimental part: (§1) NVS_GPCR_hM3 is a biochemical, single-readout assay that uses extracted gene-proteins from CHO in a cell-free assay. Measurements were taken 1 hour after chemical dosing in a 96-well plate.NVS_GPCR_hM3 is one of one assay component(s) measured or calculated from the NVS_GPCR_hM3 assay. It is designed to make measurements of radioligand binding, a form of binding reporter, as detected with scintillation counting signals by Filter-based radiodetection technology.Data from the assay component NVS_GPCR_hM3 was analyzed into 1 assay endpoint. This assay endpoint, NVS_GPCR_hM3, was analyzed in the positive analysis fitting direction relative to DMSO as the negative control and baseline of activity. Using a type of binding reporter, loss-of-signal activity can be used to understand changes in the binding as they relate to the gene CHRM3. Furthermore, this assay endpoint can be referred to as a primary readout, because the performed assay has only produced 1 assay endpoint. To generalize the intended target to other relatable targets, this assay endpoint is annotated to the gpcr intended target family, where the subfamily is rhodopsin-like receptor.
Sequence of Muscarinic acetylcholine receptor M3 (Homo sapiens) (P20309 whole entry, looked up): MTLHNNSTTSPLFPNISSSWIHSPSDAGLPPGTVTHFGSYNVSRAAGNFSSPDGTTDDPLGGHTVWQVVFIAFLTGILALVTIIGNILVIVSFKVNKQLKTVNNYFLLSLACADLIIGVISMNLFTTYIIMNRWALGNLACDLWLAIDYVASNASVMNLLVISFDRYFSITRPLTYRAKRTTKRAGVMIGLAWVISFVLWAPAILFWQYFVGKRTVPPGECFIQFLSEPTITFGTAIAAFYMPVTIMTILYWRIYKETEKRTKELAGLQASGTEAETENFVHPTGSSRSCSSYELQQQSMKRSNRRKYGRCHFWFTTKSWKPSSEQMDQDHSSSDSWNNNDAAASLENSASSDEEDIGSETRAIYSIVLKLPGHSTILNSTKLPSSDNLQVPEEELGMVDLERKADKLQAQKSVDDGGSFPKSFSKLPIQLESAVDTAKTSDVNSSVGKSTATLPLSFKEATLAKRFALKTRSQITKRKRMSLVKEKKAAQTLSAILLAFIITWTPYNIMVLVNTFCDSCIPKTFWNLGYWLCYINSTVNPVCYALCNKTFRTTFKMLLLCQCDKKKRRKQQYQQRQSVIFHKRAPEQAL
(§2) Binding assays used specific radioligands (tritiated, iodinated) with non-radioactive competitive displacement ligands in agonist or antagonist protocols (as indicated) and various reference compounds and inhibitors to titrate specific binding to receptors and transporters. Most enzyme assays (CYPs, kinases, phosphatases, proteases, HDACs) used recombinant protein and specific substrates (fluorescence mostly, some colorimetric and radioactive) and inhibitors, followed by a biochemical separation of substrate and product. All assays for the biochemical HTS were initially run in duplicate at a single concentration (10 uM for CYP450 assays and 25 uM for all others). […] Each assay was run with positive and negative controls, and concurrent controls on every plate. The follow-up (secondary) screen tested active chemical-pairs in concentration series, as well as a few additional assays not tested in the primary screen, some selected negative inactives, and several cases re-run in the concentration series for confirmatory purposes.
What is called AC50 is the midpoint of the concentration-response curve, whichever way the signal moves. Take `CCC[CH2][Sn]([Cl])([CH2]CCC)[CH2]CCC`: the AC50 was 1.44 µM (active). For `[Cl-].[Cl-].[Hg+2]`, the AC50 is 0.579 µM (active). Regarding `O=C(Oc1ccc(Br)cc1)N1CCN2CCC1CC2`, the AC50 is 19.4 µM (active). Same read-out and setting: the value for `CCOC(=O)[C@]1(c2ccccc2)Oc2ccccc2[C@@H]1N` was 13.3 µM (active). As to `CCCCCOC(=O)c1ccccc1C(=O)OCCCCC`, the outcome was inactive.

In a further assay the target is Muscarinic acetylcholine receptor M2 (Homo sapiens) (UniProt P08172). As to the kind of experiment: NVS_GPCR_hM2: NovaScreen (NVS) G Protein-Coupled Receptor Assay for human Muscarinic, M2 Receptor (AID 2283273). As for the experimental part:
as §1, with “NVS_GPCR_hM2” for “NVS_GPCR_hM3”, “plate.NVS_GPCR_hM2” for “plate.NVS_GPCR_hM3”, “NVS_GPCR_hM2,” for “NVS_GPCR_hM3,”, “CHRM2.” for “CHRM3.”
as §2, with “The follow-up (secondary) screen tested active chemical-pairs in concentration series, as well as a few additional assays not tested in the primary screen, some selected negative inactives, and several cases re-run in the concentration series for confirmatory purposes.” left out
As for `[Cl-].[Cl-].[Hg+2]`, the AC50 was 1.48 µM (active). In the case of `O=C(Oc1ccc(Br)cc1)N1CCN2CCC1CC2`, the half-maximal activity concentration (AC50) was 16.8 µM (active).

As for `CCOC(=O)[C@]1(c2ccccc2)Oc2ccccc2[C@@H]1N`, the AC50 is 3.28 µM (active).

The target in another assay is human Muscarinic, M4 Receptor, CHRM4 (gene 1132) (UniProt P08173). The assay can be described thus: NVS_GPCR_hM4: NovaScreen (NVS) G Protein-Coupled Receptor Assay for human Muscarinic, M4 Receptor (AID 2283274). The method in brief: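 Cell-free radioligand displacement using CHO-derived human M4 receptor protein, 1 h after dosing; bound radioactivity by filtration and scintillation counting. Primary screen single 25 uM duplicate, actives followed in concentration series.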
Sequence of human Muscarinic, M4 Receptor, CHRM4 (gene 1132) (P08173 whole entry, looked up): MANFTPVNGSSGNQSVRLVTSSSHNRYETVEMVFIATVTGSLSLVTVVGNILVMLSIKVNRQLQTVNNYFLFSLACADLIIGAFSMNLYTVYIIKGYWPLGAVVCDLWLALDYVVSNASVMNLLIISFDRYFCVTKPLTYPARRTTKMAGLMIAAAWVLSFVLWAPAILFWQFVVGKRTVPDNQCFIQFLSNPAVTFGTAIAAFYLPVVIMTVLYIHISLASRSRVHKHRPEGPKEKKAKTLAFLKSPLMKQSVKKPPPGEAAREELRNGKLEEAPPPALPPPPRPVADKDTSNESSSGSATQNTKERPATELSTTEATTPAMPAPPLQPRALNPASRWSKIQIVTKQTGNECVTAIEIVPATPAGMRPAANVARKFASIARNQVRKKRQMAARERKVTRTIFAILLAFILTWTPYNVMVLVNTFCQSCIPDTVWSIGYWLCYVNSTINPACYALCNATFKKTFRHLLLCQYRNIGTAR
As to `CCC[CH2][Sn]([Cl])([CH2]CCC)[CH2]CCC`, the AC50 is 17.6 µM (active). With `CCN(CC)CCO`, the outcome was inactive. `[Cl-].[Cl-].[Hg+2]`: the concentration at half-maximal activity (AC50) is 4.13 µM (active).

As for `O=C(Oc1ccc(Br)cc1)N1CCN2CCC1CC2`, the AC50 was 15.3 µM (active).

Consider `CCOC(=O)[C@]1(c2ccccc2)Oc2ccccc2[C@@H]1N`, for which the AC50 was 13.3 µM (active).

For the compound `O=C(N[C@H](c1ccccc1)[C@@H]1CN2CCC1CC2)c1c(Cl)ccc(C(F)(F)F)c1Cl`, the compound was called inactive.

As for `CCCCCCCCCCCCCN1CC(C)OC(C)C1` (stereo not given), the result was inactive.
